About 2,000 (1.1%) of roughly 190,000 compounds were called active. This excerpt belongs to a sample that is enriched for actives. Values without a mark were called inactive.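 How the source made its calls: active means activation above a set limit, based on mean plus 3 SD of controls (cut at about 140% in these data); inconclusive means one replicate above the limit, the other below; inactive means the rest.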

These results are taken from PubChem BioAssay AID1276 (Columbia University Molecular Screening Center, 2008).

The nature of the test: APP 5'UTR reporter signal increase – luciferase, SH-SY5Y cells, primary screen (AID 1276). The note with it: SH-SY5Y APP 5'UTR luciferase reporter, luminescence; at 2 µM; stronger effect = higher value; zero percent = DMSO vehicle wells.
Consider `O=c1oc2ccccc2cc1-c1csc(Nc2ccc(O)cc2)n1`, for which the activation was 61%.
For the molecule `COCCNc1nc2nonc2nc1N1CCCC1c1nccs1` (stereo unspecified), the activation was 2.4%.
Consider `Cc1ccc(S(=O)(=O)/N=C(/Nc2ccc3[nH]c(=O)[nH]c3c2)c2ccccc2)cc1`, for which the activation was -13.5%.
The same measure for `CCc1nnc(NC(=O)CCC(=O)O)s1`: 11.8%; for `Cc1ccc2nc(-c3ccc(NC(=O)CN(C)S(=O)(=O)c4ccccc4)cc3)sc2c1`: 190% (active).
Regarding `Cc1ccc(C(=O)OCc2nc(N)nc(Nc3ccccc3C)n2)cc1`, the activation was -2.39%.
As for `CCCCCN(C(=O)NC(=O)Nc1cccc(C)c1C)S(C)(=O)=O`, the activation was 12.9%.
The same measure for `COc1ccc(CN(C)C(C)C(=O)NC2CCCc3ccccc32)cc1` (stereo unspecified): 9.96%; for `Cc1csc(SCC(=O)Nc2sccc2C#N)n1`: 192% (active).
For the molecule `Cc1ccnc(N2CCCC(C(=O)Nc3cc(F)ccc3C)C2)n1` (stereo unspecified), the activation is 30.3%.
Consider `CCOc1ncccc1C(=O)OCc1cn2cc(Cl)ccc2n1`, for which the activation is -0.86%.
For `COc1ccccc1N1CC(O)=C(c2nc3ccccc3s2)C1=N`, the activation is 1.68%.
For `COC(=O)c1sc(NC(=O)c2ccc(OC)cc2OC)nc1C`, the activation is 137% (active).
As to `CCc1cccc(CC)c1NC(=O)COc1ccccc1C(=O)c1cc(C#N)c(=O)n(C2CCCCC2)c1`, the activation is 12.3%.
As for `NC(=O)N1CCc2ccccc21`, the activation was -5.27%.
`N/C(=N\OC(=O)c1cc(-c2ccccc2)nc2ccccc12)c1ccncc1`: the activation is 7.36%.
As for `COc1ccc2nc(NC(=O)c3ccc(Br)s3)sc2c1`, the activation was 136% (active).
For `CCCCOc1ccc(-c2nnc(-c3ccco3)o2)cc1`, the activation was 136% (active).
For `O=[N+]([O-])c1ccc2oc(-c3cccc(O)c3)nc2c1`, the activation is 184% (active).
`CCOc1ccc(C(=O)NC(=S)Nc2ccc(N3CCOCC3)c(Cl)c2)cc1[N+](=O)[O-]`: the activation is -10.7%.
Turning to `COc1ccc(C(=O)CSc2nnc(-c3ccco3)o2)cc1`, the activation was 22.7%.
`COc1cccc(CN(C)CC(=O)NCc2ccccc2Cl)c1OC`: the activation was 7.69%.
The same measure for `Cc1cccc(-n2c(=O)c3c(C)c(C)sc3n(CC(N)=O)c2=O)c1`: -15.7%; for `Cc1cccc(OC(=O)c2sc3ncn(C)c(=O)c3c2C)c1`: 62.6%.
As for `N=C1C(c2nc3ccccc3s2)=C(O)CN1NC(=O)c1ccc([N+](=O)[O-])cc1`, the activation was 150% (active).
Turning to `O=C(NCCc1ccccn1)c1cc(-c2ccc(Cl)cc2)nc2ccccc12`, the activation is -9.75%.
On to `O=C(Nc1cccc(Cl)c1N1CCOCC1)c1ccc2c(c1)OCCO2`, for which the activation is 12.9%.
As for `COc1ccc(C(=O)Nc2ccc3c(c2)OCO3)cc1OC`, the activation was 35.6%.
As to `CC(C)c1ccc(NC(=O)NC2CCCCC2)cc1`, the activation was 139% (active).
The same measure for `Cc1cc(C)n(-c2ccc(C(=O)O)cc2[N+](=O)[O-])n1`: -4.56%.
Regarding `O=C(O)Cc1sc(-c2ccccc2)nc1-c1cccs1`, the activation is 2.54%.
As to `O=C(c1cccc(C(=O)N2CCc3ccccc32)n1)N1CCc2ccccc21`, the activation was -32.2%.
Take `C/C(=N\Nc1ncc(Cl)cc1Cl)c1ccc(S(=O)(=O)NCc2ccco2)cc1`: the activation is 100%.
As to `Cc1[nH]c2c(C(=O)N3CCCC(CCC(=O)NCc4ccccc4F)C3)cccc2c1C` (stereo unspecified), the activation is 17.2%.
As for `CCOCCCNC(=O)C(=O)NCCCOCC`, the activation is -1.33%.
`CCC(C)NCC(=O)Nc1ccc([N+](=O)[O-])cc1C(=O)Nc1ccccc1F` (stereo unspecified): the activation is -0.05%.
Turning to `COc1ccc(C2CC(c3cccs3)=Nc3ccccc3S2)cc1OC` (stereo unspecified), the activation is 2.96%.
Regarding `COC(c1ccccc1)c1nnc(CCC(=O)N2CCN(CCOc3ccccc3)CC2)o1` (stereo unspecified), the activation was -7.19%.
On to `COc1ccc(Nc2nc(-c3ccccc3)cs2)cc1`, for which the activation is 148% (active).
As to `O=C(O)CCCCc1nc2ccccc2s1`, the activation was -11.6%.
The same measure for `O=C(Nc1ccc(Cl)cn1)Nc1cccs1`: 25.6%.
Turning to `CCOc1cccc(-n2nnnc2-c2ccc(OC)cc2)c1`, the activation is -65.8%.
`Cc1nn(-c2ccccc2)c2c1C(c1cccc([N+](=O)[O-])c1)N(c1ccccc1)C(=O)N2` (stereo unspecified): the activation is 11.7%.
For `O=c1c2c(nc3cc(-c4cccc(Cl)c4)[nH]n13)CCCC2` the value was 158% (active).
With `CC1Cc2ccccc2N1C(=O)CSc1nnc(C2CC2)n1C` (stereo unspecified), the activation is 23.3%.
For `CC1=CC=CC2=N/C(=N\S(=O)(=O)c3ccc(F)cc3F)c3ccccc3CN12` the value was 27%; for `O=C(N/N=C/c1cc2c(cc1Br)OCO2)C1COc2ccccc2O1` (stereo unspecified), -5.77%.
For `COc1ccccc1N1CCN(c2ccc([N+](=O)[O-])nc2)CC1`, the activation is 0.38%.
For the molecule `CCCCOc1ccc(C(=O)NCC(=O)OCC(=O)N2CCN(S(=O)(=O)c3ccc(C)cc3C)CC2)cc1`, the activation was -1.98%.
As for `COc1cc(SC)ccc1C(=O)Nc1cc(C)ccn1`, the activation is 220% (active).
For `CN(c1ccc(C(=O)NCCC2=CCCCC2)cc1)S(C)(=O)=O` the value was 76%.
For the molecule `CC1CCCC(NC(=O)COC(=O)[C@@H]2CC(O)CN2S(=O)(=O)c2ccc3c(c2)OCCO3)C1C` (stereo partly specified), the activation was 11.6%.
With `CCCCN(C(=O)COc1ccc(NC(C)=O)cc1)C1CCS(=O)(=O)C1` (stereo unspecified), the activation is 6.89%.
For `Cc1cccc(C)c1Nc1nnc(SCC(=O)Nc2sccc2C#N)s1` the value was -9.91%; for `COc1ccc(-c2csc(-c3cccs3)n2)cc1OC`, 172% (active); for `CCS(=O)(=O)c1ccc2oc(SCC(=O)N3c4ccccc4CC3C)nc2c1` (stereo unspecified), 12.2%.
Consider `CC(NCc1nc2ccccc2n1C)C12CC3CC(CC(C3)C1)C2` (stereo unspecified), for which the activation is 9.64%.
Regarding `CCOCCCN(C(=O)Cn1nnc(-c2ccc(OC)c(OC)c2)n1)C(CC)C(=O)NC1CCCC1` (stereo unspecified), the activation was 7.01%.
As for `O=C(CSC(=S)N1CCOCC1)c1ccccc1`, the activation is 139% (active).
In the case of `CC(C)(C)NC(=O)CN(C(=O)c1ccc(Cl)nc1)c1cccc2ccccc12`, the activation was -19.3%.
The same measure for `C=CCO/N=C/C1=C(O)C(C(=O)OC)C(C)(C)CC1=O` (stereo unspecified): 7.9%; for `COc1ccc(Cc2nnc(N/N=C/c3ccccc3O)[nH]c2=O)cc1OC`: -85.9%; for `COc1ccc(Nc2ncc(F)c(N3CCOCC3)n2)cc1`: 153% (active).
Turning to `CCOc1nc(-c2ccc(OC)cc2)ccc1-c1noc(-c2cc(OC)c(OC)c(OC)c2)n1`, the activation was -12.3%.
Regarding `CC(=O)Nc1cccc(C(=O)Nc2nc(C)cs2)c1`, the activation was 30.8%.
Take `CC(NC(=O)Nc1ccc2c(c1)OCO2)c1ccncc1` (stereo unspecified): the activation was 12.1%.
